Compounds without any hit were thinned out: in the full panel of roughly 83,000, 20% have a hit.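 Results are percent growth after 48 hours of single-concentration exposure. 100 means growth as in untreated cells, lower positive values show inhibition; negative values down to -100 show cell death.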 Values without a mark were called inactive. Calls of active or inactive are those of the source. Rule for the calls: active = growth percent below 10; inactive = the rest.
Tests used:
Assay in all cases: NCI-60 one-dose screen, 48 h (100 = growth as untreated, 0 = no growth, -100 = all killed)
Conditions in all cases: 10 µM unless noted
SK-MEL-2 melanoma = test system: SK-MEL-2 melanoma
EKVX NSCLC = test system: EKVX NSCLC
SN12C renal = test system: SN12C renal
UO-31 renal = test system: UO-31 renal
TK-10 renal = test system: TK-10 renal
ACHN renal = test system: ACHN renal
CAKI-1 renal = test system: CAKI-1 renal
A498 renal = test system: A498 renal
CCRF-CEM leukemia = test system: CCRF-CEM leukemia
MOLT-4 leukemia = test system: MOLT-4 leukemia

Row | Compound | growth (SK-MEL-2 melanoma) | growth (EKVX NSCLC) [%] | growth (SN12C renal) [%] | growth (UO-31 renal) | growth (TK-10 renal) [%] | growth (ACHN renal) [%] | growth (CAKI-1 renal) | growth (A498 renal) | growth (CCRF-CEM leukemia) | growth (MOLT-4 leukemia)
1 | N#CC1=C(N)Oc2ccc3ccccc3c2C1c1ccc([N+](=O)[O-])cc1 (stereo not given) | 93.9% | 65.8 | 90.4 | 51.1% | 156 | 76.8 | 52.8% | 84.8% | 63.7% | 68.6%
2 | COc1ccc2c(c1)/C(=N/c1n[nH]c(=S)s1)C(=O)N2 | 105% | 98.6 | 97.8 | 74.3% | 115 | 83.6 | 78.4% | 89.9% | 44.5% | 76.2%
3 | NNCCc1ccc(NC(=O)CCCc2ccc(C(=O)Nc3ccccc3N)cc2)cc1 | 42.6% | 81.7 | 80.1 | 69.5% | 32.5 | 89.2 | 80.6% | 60.9% | 0.638% (active) | 27.9%
4 | CN1C(=O)/C(=C2\SC(=Nc3ccccc3)N(Nc3ccccc3)C2=O)c2ccccc21 | 108% | 101 | 97.8 | 61.4% | 148 | 95.3 | 74.2% | 103% | 103% | 101%
5 | C/C(=N\O)c1ccc(NC(=O)CSc2nnc(-c3cc(-c4ccc(S(N)(=O)=O)cc4)nc4ccccc34)n2-c2ccccc2)cc1 | 84% | 77.3 | 78.6 | 85.3% | 80.8 | 95.9 | 55.6% | 39.7% | 40.5% | 32.3%
6 | Oc1c(CN2CCOCC2)cc(COCc2ccccc2)c2cccnc12 | 36.9% | 92.5 | 39.9 | 6.45% (active) | 31.1 | 12.6 | 13.5% | 49.7% | 11.7% | 15.3%
7 | Cc1ccc2nc(-c3ccc(C(=O)NNC(=S)Nc4ccccc4)cc3)[nH]c2c1 | 112% | 93.2 | 93.9 | 89.8% | 151 | 99.6 | 95.3% | 46.6% | 88.8% | 83.3%
8 | CCO/C=N/C1=C(C#N)C(c2ccc(F)cc2)c2sc3c(F)cccc3c2O1 (stereo not given) | 2.27% (active) | 66.5 | 49.7 | 54.2% | 64.4 | 54 | 25.2% | 40.8% | 22.9% | 51.5%
9 | O=C(N=Nc1c(O)[nH]c2ccccc12)Nc1ccc(F)cc1 | 102% | 94.3 | 94.6 | 72.8% | 113 | 92.8 | 81.5% | 102% | 95.4% | 92.5%
10 | COc1ccc2nc(Cl)c(/C=C3\CC(c4ccccc4)=NN(c4ccccc4)C3=O)cc2c1 | 63.4% | 67.7 | 72.3 | 61.7% | 78.6 | 18.4 | 14.5% | 46.9% | 96.9% | 79.8%
11 | CNC(C)[C@H]1CCC2C3CC=C4C(=O)[C@@H](NC(=O)C=C(C)C)CC[C@]4(C)C3CC[C@@]21C (stereo not given in full) | 23.8% | 24.2 | 17 | -35.5% (active) | 60.1 | 26 | 3.96% (active) | 56% | -20% (active) | -55.8% (active)
12 | N#Cc1c(-c2ccccc2)nc(SCC(O)CN2CCOCC2)nc1N1CCOCC1 (stereo not given) | 7.33% (active) | 65.4 | 57.8 | 41.7% | 40.8 | 54.4 | 37.4% | -3.34% (active) | 88% | 83.2%
13 | CC1=C(C(=O)Nc2ccccc2)C(c2ccc3c(c2)OCO3)NC(=S)N1 (stereo not given) | 106% | 107 | 104 | 88.2% | 97.8 | 107 | 97.1% | 114% | 115% | 112%

Source: PubChem BioAssay (NCI)
